About 83,000 compounds went through this panel and 20% of them were active in at least one assay; those are over-represented in the sample as a whole.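 Compound tested at a single concentration for 48 hours in 96-well plates; a percent growth value below 10 was scored as active.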 Unmarked numbers belong to inactive results. Calls of active or inactive are those of the source.
Tests used:
Test in all cases: NCI-60 one-dose screen, 48 h (100 = growth as untreated, 0 = no growth, -100 = all killed)
HCT-15 colon = settings: 10 µM unless noted
HT29 colon = settings: 10 µM unless noted
SNB-75 CNS = settings: 10 µM unless noted
SNB-19 CNS = settings: 10 µM unless noted
U251 CNS = settings: 10 µM unless noted
PC-3 prostate = settings: 10 µM unless noted
SK-MEL-5 melanoma = settings: 10 µM unless noted
UACC-62 melanoma = settings: 10 µM unless noted
LOX IMVI melanoma = settings: 10 µM unless noted
SK-MEL-28 melanoma = settings: 10 µM unless noted
SK-MEL-2 melanoma = settings: 10 µM
EKVX NSCLC = settings: 10 µM unless noted
SN12C renal = settings: 10 µM unless noted
UO-31 renal = settings: 10 µM unless noted
TK-10 renal = settings: 10 µM unless noted
ACHN renal = settings: 10 µM unless noted
CAKI-1 renal = settings: 10 µM unless noted
CCRF-CEM leukemia = settings: 10 µM unless noted
MOLT-4 leukemia = settings: 10 µM unless noted
A498 renal = settings: 10 µM unless noted

Row | Structure (SMILES) | growth (HCT-15 colon) | growth (HT29 colon) | growth (SNB-75 CNS) | growth (SNB-19 CNS) | growth (U251 CNS) | growth (PC-3 prostate) | growth (SK-MEL-5 melanoma) | growth (UACC-62 melanoma) | growth (LOX IMVI melanoma) | growth (SK-MEL-28 melanoma) | growth (SK-MEL-2 melanoma) | growth (EKVX NSCLC) [%] | growth (SN12C renal) | growth (UO-31 renal) | growth (TK-10 renal) | growth (ACHN renal) | growth (CAKI-1 renal) [%] | growth (CCRF-CEM leukemia) | growth (MOLT-4 leukemia) | growth (A498 renal)
1 | Cc1cc(O)c2c(c1)C1OC(=O)CCCCCN1C1=C2C(=O)c2cccc(OC3CC(O)C(O)C(C)O3)c2C1=O (centres undefined) | 46.1% | 93.7% | 117% | 97.1% | 63.1% | 87.2% | 86.9% | 89.5% | 34.3% | 75.8% | 46.4% | 97 | 66.3% | 99.9% | 142% | 69.1% | 96.9 | 57.8% | 63.3% | –
2 | CN(N)c1nc2sc3c(c2c(=O)[nH]1)CCCC3 | 99.6% | 90.4% | 91.9% | 105% | 92.1% | 94.9% | 106% | 110% | 102% | 114% | 103% | 86.6 | 104% | 72.9% | 111% | 107% | – | 98.9% | 97.5% | 101%
3 | COC(=O)c1[nH]cnc1/N=N/N(C)CCO | 109% | 108% | 79% | 103% | 104% | 109% | 102% | 101% | 101% | 117% | 108% | 97.9 | 102% | 84.9% | 129% | 103% | – | 102% | 85.8% | 121%
4 | CCC1(/C=N/NC(N)=S)NC(=O)NC1=O (centres undefined) | 107% | 94.9% | 95.9% | 109% | 86.8% | 85.1% | 102% | 104% | 102% | 111% | 109% | 104 | 95.6% | 87.5% | 102% | 109% | 94.1 | 102% | 90% | –
5 | CC(C)C1CCC(C)C(C2(C#N)C(N)=NC(N)=C2C#N)C1=O (centres undefined) | 101% | 96.2% | 84% | 101% | 99.7% | 86% | 101% | 102% | 92.5% | 107% | 109% | 94.4 | 100% | 80.2% | 115% | 107% | – | 103% | 96.1% | 105%
6 | CC(N)C(Cc1ccccc1)c1ccc(Cl)cc1 (centres undefined) | 101% | 76.8% | 70.4% | 92% | 86.4% | 68% | 93.3% | 93.2% | 90.1% | 96.7% | 96.7% | 91.6 | 90.7% | 65.4% | 89.5% | 97% | 79.1 | 91.2% | 76.4% | –
7 | CCCCCCC1(/C=N/NC(N)=O)NC(=O)NC1=O (centres undefined) | 98.3% | 76.9% | 82.2% | 105% | 94.3% | 91.8% | 96.9% | 99% | 97.4% | 106% | 98.8% | 91.8 | 105% | 87.2% | 99.1% | 105% | 91.7 | 102% | 101% | –
8 | COC(=O)CCCNc1c(-c2c(O)c(O)cc3c(O)c(-c4c(C)cc5c(-c6nc7ccccn7c6NCCCC(=O)OC)c(O)c(O)cc5c4O)c(C)cc23)nc2ccccn12 | 76.9% | 48.8% | 19.9% | 21.4% | 14% | 52.7% | 76.2% | 41.4% | 18% | 39.7% | 60.1% | 61.8 | 21.7% | 57.8% | 64.4% | 78.7% | – | 27.4% | 15.7% | 32.1%
9 | Nc1c(C(=O)c2ccccc2)sc2nc(-c3cccs3)cc(-c3cccs3)c12 | 31.2% | 11.2% | 22.2% | 42.9% | 25.6% | 33% | 43.7% | 28.7% | 51.5% | 64.9% | 40.9% | 62.2 | 59.5% | 60.5% | 81.6% | 55.7% | 50.5 | 40.1% | 44.8% | –
10 | CCN(CC)C(=O)C[N+](C)(C)CCOC(c1ccccc1)c1ccccc1 | 101% | 105% | 75.4% | 106% | 110% | 100% | 103% | 106% | 97.7% | 105% | 103% | 100 | 106% | 93.4% | 98.2% | 111% | – | 112% | 103% | 114%
11 | Cc1ccsc1C(NC(=O)c1ccccc1)c1cc(Cl)c2cccnc2c1O (centres undefined) | 13.4% | 29.2% | 30% | 15.3% | 6.52% (active) | 18.3% | 4.33% (active) | -22.3% (active) | 8.58% (active) | 45.4% | 12.6% | 18.2 | 23.2% | 2.22% (active) | 27.6% | 10.8% | 15.7 | 9.96% (active) | 14.6% | –
12 | COc1ccc(-c2nocc2-c2cc(OC)c(OC)c(OC)c2)cc1 | 9.74% (active) | 0.361% (active) | 32.8% | 34.9% | 19.1% | 29% | 7.25% (active) | 13% | 43.5% | 49.8% | 41.5% | 54.2 | 50% | 36.3% | 67.3% | 39.6% | 31.2 | 22.7% | 20.4% | –
13 | C[N+](C)(CCOC(c1ccccc1)c1ccccc1)CC(=O)OCc1ccccc1 | 99.3% | 101% | 76% | 106% | 106% | 98.3% | 98.1% | 104% | 101% | 106% | 105% | 101 | 105% | 86.9% | 96% | 111% | – | 122% | 116% | 114%
14 | NC(=O)c1n[nH]n2c1nc(=O)c1c3c(sc12)CCCC3 | 107% | 106% | 102% | 104% | 97% | 85.3% | -31.5% (active) | 103% | 99.3% | 120% | 106% | 101 | 101% | 84.4% | 106% | 111% | – | 84.2% | 100% | 115%
15 | NC1=Nc2ccccc2N(O)N1 | 105% | 90.6% | 78.5% | 108% | 98.6% | 95.1% | 105% | 102% | 96.8% | 100% | 89.2% | 95.4 | 99.1% | 88.4% | 94.7% | 100% | 91.8 | 105% | 99.4% | –
16 | CC(=O)OCCC/C(=C\c1ccc2ccccc2c1)[N+](=O)[O-] | -69.4% (active) | -29.8% (active) | -88.9% (active) | -39.5% (active) | -90.7% (active) | -96.8% (active) | -94% (active) | -75.5% (active) | -83.3% (active) | -91.1% (active) | -68.5% (active) | 42.1 | -66.4% (active) | -99.8% (active) | -64.4% (active) | -92.6% (active) | – | -49.4% (active) | -26.1% (active) | -22.4% (active)

From PubChem BioAssay (NCI)
